# In the library only some 6.7% were active in any assay of this set; here they are far more common.
# SW480 rereplic – inducers of DNA re-replication in SW480 colon cancer cells. AID 624297. Potency, µM (highest dose often 46.1 µM), most hits filed as activators. 340,000 compounds, 1.8% hits. SW480 DNA re-replication, Hoechst DNA content imaging, 48 h; note: nearly all actives have a fitted effect of over 55% in size
#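 Cells (250 per well) received 23 nL compound or DMSO by pin tool and were kept 48 hr at 37 C, 5% CO2. Nuclei were then stained with Hoechst for 40 min and scanned for DNA content.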
# KB-V1 MDR tox – KB-V1 MDR subline cytotoxicity. 400,000 compounds, 3.4% hits. AID 1347076. Potency, µM (series often up to 46.1 µM), hits mostly cytotoxic. KB-V1 MDR cells viability, CellTiter-Glo, 72 h; note: nearly all actives have a fitted effect of over 60% in size
#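 qHTS viability screen in drug-selected KB-V1 MDR cells: 72 h compound treatment at 37 degrees C, ATP luminescence end point.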
# PINK1 modulator – changes PINK1 expression. PINK1 immunofluorescence, high-content cytometry, 24 h. Potency, µM (series often up to 76.6 µM), actives largely listed as activators. 410,000 compounds, 0.2% hits; active = well fitted activation curve with a large enough effect; inconclusive = small, poorly fitted or top-dose-only effect; cell line not stated here; note: nearly all actives have a fitted effect of over 65% in size
#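 Cells are seeded, rested 12 hours, then given compound at five concentrations or DMSO for 24 hours. After fixation, blocking and antibody staining, PINK1 amount and mitochondrial localization are scored; CCCP serves as control.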
# KB-3-1 tox – kills parental KB-3-1 adenocarcinoma cells. KB-3-1 viability, CellTiter-Glo ATP luminescence, 72 h. Potency, µM (highest dose often 46.1 µM), hits mostly cytotoxic. 400,000 compounds, 1.4% hits. AID 1347075; note: nearly all actives have a fitted effect of over 60% in size
#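 Screening of KB-3-1 cells (DMEM, 10% FBS, phenol-red free) ran from lowest to highest compound concentration; after 72 h at 37 °C viability was read luminescently and curves fitted.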
# MCF10A rereplic – inducers of DNA re-replication in MCF 10A breast cells; 350,000 compounds, 2.9% hits; Potency, µM (highest dose often 46.1 µM), usual class: activators; MCF 10A DNA re-replication, Hoechst nuclear intensity, 48 h; note: nearly all actives have a fitted effect of over 50% in size
# Numbers stand for hits; . = inactive; ? = inconclusive; / = not tested or not shown; ! = not confirmed by another sample; [ ] = dose if it differs, or a comment. Unless noted, calls come from the whole dose curve; as a rule, active = well fitted curve in the direction sought with a large enough effect; inconclusive = small, poorly fitted or top-dose-only effect, or another doubt; inactive = no such curve, though single readings can be large; an effect the other way counts as inactive or inconclusive.
SMILES,SW480 rereplic,KB-V1 MDR tox,PINK1 modulator,KB-3-1 tox,MCF10A rereplic
COc1ccc2cc3cc(C(=O)NC(C)C)oc3nc2c1,.,2.3µM,.,.,.
CCOc1ccc(N2C(=O)/C(=C/c3ccccc3)N=C2SC)cc1,.,.,.,.,5.8µM
OC(CNCCc1ccc(C(F)(F)F)cc1)COc1cccc2ccccc12 (stereo not drawn),16.4µM,?,.,.,20.6µM
CC(NS(=O)(=O)c1ccccc1)C(c1cccs1)N1CCN(c2ccccc2)CC1 (stereo not drawn),.,6.51µM,.,?,?
Cc1ccc(Cn2ccsc2=NC(=O)COC(=O)C(C)C)cc1,.,.,.,16µM,.
COC(=O)/C=C1/S/C(=N/N=C/c2ccco2)NC1=O,.,?,.,.,.
OCCCNc1ccccc1,.,/,/,/,.
CC(C)CC(=O)NC(Nc1ccccc1F)C(Cl)(Cl)Cl (stereo not drawn),.,?,.,?,.
Cc1cc(Nc2nc(Cl)c(Cl)cc2Cl)n(-c2ccccc2)n1,.,?,.,11.6µM,?
C/C=C(\NNC(C)=O)c1ccc(O)cc1,/,.,.,.,/
O=C(N/C=N/OCc1cccc(C(F)(F)F)c1)N1OC[C@@H]2COc3ccc4ccccc4c3[C@@H]21,.,16.4µM,?,?,.
O=c1c(-c2nnc(SCc3ccc(Cl)cc3Cl)o2)cccn1Cc1ccccc1,.,2.9µM,.,?,.
CC(=O)Nc1c(Br)cc2c(c1Br)Cc1cc([N+](=O)[O-])ccc1-2,4.11µM,?,.,.,?
N#C/C(=C\c1ccc(Br)s1)C(=O)N1CCN(c2ccccc2)CC1,.,18µM,.,.,?
O=C(c1cc2cc(F)ccc2[nH]1)N1CCN(c2cccc(Cl)c2)CC1,.,.,.,.,?
Cc1cc(-c2ccc(N3CCOCC3)cc2)nc2ccccc12,?,.,.,.,21µM
Cc1sc(NC(=O)c2ccco2)c(CN2CCN(c3ccccn3)CC2)c1C,.,?,.,21µM,?
Cc1cc(C)c2cc(C(O)c3nnnn3Cc3ccccc3)c(=O)[nH]c2c1 (stereo not drawn),4.6µM,.,.,.,2.6µM
O=C(CSc1nc(=O)n2cc(Cl)ccc2n1)Nc1cccc2ccccc12,.,26µM,.,?,.
Oc1[nH]c2ccccc2c1N=Nc1c(F)c(F)c(Cl)c(F)c1F,.,.,?,.,.
c1ccc2sc(NC3=NCN(C4CCCCCC4)CN3)nc2c1,.,21µM,.,?,.
O=C(CSc1nc(Nc2ccccc2)nc(N2CCOCC2)n1)Nc1ccccc1Cl,?,15µM,/,.,?
CCCCCCCCCCCCCCCCCCOC[C@H](COP(=O)([O-])OCC[N+](C)(C)C)OC,21µM,/,/,/,?
Cc1ccc(-c2nc3scc(CCNS(=O)(=O)c4c(C)noc4C)n3n2)cc1,/,/,.,/,/
O=C1/C(=C\c2cc(Cl)c(O)c(Cl)c2)SC(=S)N1Cc1ccccc1,?,3.66µM,?,?,2.06µM
SMILES,SW480 rereplic,KB-V1 MDR tox,PINK1 modulator,KB-3-1 tox,MCF10A rereplic
O=C(C[n+]1cc(-c2ccccc2)n2c1CCC2)Nc1nc(-c2ccc(F)cc2)cs1,.,.,.,21µM,.
CC(C)(O)C#Cc1ccc(C(=O)NCCN2Cc3ccccc3OC(c3ccccc3F)C2)o1 (stereo not drawn),/,/,.,/,/
CC1(C)CC2(C)OC(=N)C1(C#N)C2(C#N)C#N (stereo not drawn),.,.,.,.,23.1µM
COc1ccc(Nc2nc(OC)nc(N3CCOCC3)n2)cc1,.,.,.,.,.
O=C(Nc1ccc(NC(=O)c2ccc([N+](=O)[O-])o2)cc1Cl)c1ccco1,2.1µM,.,.,18µM,9.2µM
COCC(=O)Nc1cc(C(=O)N2CCCC(C(N)=O)C2)cc2nc(-c3ccccc3)n(C)c12 (stereo not drawn),/,/,.,/,/
COc1ccc(C=NNC(=S)NN=Cc2ccc(OC)c(OC)c2)cc1OC,?,0.23µM,.,0.46µM,?
O=C(CSc1c(Cl)cccc1Cl)NC1CCCc2ccccc21 (stereo not drawn),.,14.6µM,.,.,.
CC(C)Oc1ccc(C(CC(=O)NCc2ccco2)c2ccccc2)cc1 (stereo not drawn),.,20.6µM,.,.,.
CCc1ccc(NC(=O)CC2C(=O)N(c3ccccc3)C(=O)N2C(C)C)cc1 (stereo not drawn),/,/,.,/,/
Cc1ccc(-c2csc(N3CCN(CCCn4c(C(F)(F)F)nc5ccccc54)CC3)n2)cc1,.,.,.,?,.
O=C(Nc1ccccc1)Nc1cccc(Cl)c1Cl,.,?,?,.,.
Cc1cccc(C(=O)Oc2ccccc2/C=N/Nc2ccc([N+](=O)[O-])cc2)c1,13µM,.,?,?,?
CCCCC(=O)Nc1nc2c(s1)COc1ccccc1-2,.,.,.,.,.
Cc1cnc(C)c(-c2cc(F)cc3c2OC(CNC(=O)c2cc(Cl)ccc2F)C3)n1 (stereo not drawn),/,/,.,/,/
Cc1noc(C)c1S(=O)(=O)NC(=O)C1(C)CCN1C(=O)c1ccccc1CCc1ccccc1 (stereo not drawn),/,.,.,.,/
C=CCN(C(=O)c1csnn1)C(C(=O)NCc1ccccc1)c1cccs1 (stereo not drawn),.,.,.,.,.
COc1cccc(-c2nn(C)c3sc(C(=O)NCCCN(C)Cc4ccccc4)cc23)c1,16µM,.,.,?,?
COc1ccc2[nH]c(-c3ccc(C)cc3)cc(=O)c2c1,?,?,.,9.2µM,?
CC(=O)N1CCN(C(=O)c2cccc(NS(=O)(=O)c3ccc(Br)cc3)c2)CC1,.,.,.,.,.
COc1ccc(-c2c(C#N)c(N)nc(Sc3ccc(Cl)cc3)c2C#N)cc1,?,.,.,.,?
CSC1=NC(C(Cl)(Cl)Cl)N=C(c2ccccc2)N1 (stereo not drawn),?,5.8µM,.,3.3µM,?
CCN(C(=O)COC(=O)CNC(=O)c1ccc2ccccc2c1)C1CCS(=O)(=O)C1 (stereo not drawn),.,.,.,.,5.8µM
O=C(Nc1ccccc1)c1ccc(S(=O)(=O)NCc2cccnc2)cc1,.,20.6µM,.,?,.
CCOC(=O)CSC1=C(C#N)C(c2ccc3c(c2)OCO3)CC(=O)N1 (stereo not drawn),?,?,.,7.3µM,?
SMILES,SW480 rereplic,KB-V1 MDR tox,PINK1 modulator,KB-3-1 tox,MCF10A rereplic
Cn1c2ccccc2c2cnn(CC(=O)NCCCN3CCCCC3)c(=O)c21,/,.,.,.,/
COC(=O)c1ccccc1NC(=O)N1CCCC1,.,?,.,.,.
COc1ccc(CCNC(=O)C(C(=O)c2ccccc2)n2ccccc2=O)cc1OC (stereo not drawn),.,?,.,.,.
COc1cccc(Cn2c(=O)c(CCc3ccccc3)nc3cncnc32)c1,/,/,.,/,/
Cc1ccccc1NCc1ccc([N+](=O)[O-])s1,?,.,.,?,4.61µM
COCc1c(C(=O)NC2CCCC2)cnn1-c1nccc(-c2cccs2)n1,/,/,.,/,/
N#C/C(=C\Nc1ccccc1O)c1nc2ccccc2o1,.,21µM,?,.,?

# Bioassay records (PubChem)
